In PubChem BioAssay AID463173 (ICCB-Longwood Screening Facility, Harvard Medical School, 2010):
Screen size: about 52,000 compounds; about 1,700 (3.3%) were called active. Shown is part of a subset that was picked to be rich in actives. Unmarked numbers belong to inactive results. Cut-off read from the data, not from the text of the source: active = survival mostly below about 52% (no sharp cut-off); inactive = mostly above about 56%.

What follows are compounds tested on Wild type (assay: growth inhibition of S. aureus wild type versus tarO mutant, primary screen, teichoic acid synthesis inhibitors, RN4220, OD600 (AID 463173)). Details: S. aureus RN4220 wild type/DeltatarO growth, OD600, 18 h, hits give low values, screened at 18.75 µg/mL (by protocol).

Structure (SMILES)	survival
Cc1cn(C)c(CC(=O)N2CCN(c3cccc(Cl)c3)CC2)c1C(=O)O	78%
COCCNC(=O)CCN1C(=O)c2cccnc2Oc2ccc(C)cc21	70%
COc1ccc(-n2ncc3c(NCCCOC(C)C)ncnc32)cc1	-2% (active)
CNC(=O)C1CCC(Cn2c(=O)[nH]c3ccsc3c2=O)CC1 (centres undefined)	80%
CCOC(=O)c1ccc(NC(=O)CSc2cn(CC(=O)N3CCCC3)c3ccccc23)cc1	89%
Cc1ccc(Nc2c(-c3ccccn3)nc3ccc(Br)cn23)cc1	60%
CCc1ccc(C2C(C(=O)Nc3ccccc3OC)=C(C)Nc3c(C(=O)Nc4ccc(C)cc4)cnn32)cc1 (centres undefined)	74%
CC1CCN(c2ccc(-c3cccc(NS(=O)(=O)c4ccc(Cl)s4)c3)nn2)CC1	71%
Cc1nc(SCc2ccc(Cl)cc2)c(C#N)c(C)c1Cl	32%
CCOC(=O)c1cccc(NC(=O)NCCc2c(C)nn(C)c2C)c1	63%
COc1ccc(-c2nc3nc(C)cc(N4CCN(c5cccc(C(F)(F)F)c5)CC4)n3n2)cc1	88%
O=C(Nc1ccccc1)c1cn(-c2ccccc2)nc1-c1ccccc1	86%
COCCCNC(=O)C1CCN(Cc2cc3ccccc3n2Cc2ccccc2C)CC1	78%
CC(CC(=O)Nc1ccc(Br)cc1F)S(=O)(=O)c1ccc2c(c1)NC(=O)CO2 (centres undefined)	63%
CCn1c(Cc2ccccc2)nnc1SCC(=O)N(C)C1CCCCC1	108%
CCOC(=O)Cn1c(=O)n(-c2ccccc2OC)c2nc(-c3ccc(C(C)C)cc3)nc(C(N)=O)c21	82%
COc1ccc(C(=O)N2c3ccccc3C(C)(c3ccc(Cl)cc3)CC2(C)C)cc1 (centres undefined)	6% (active)
Cc1ccc(S(=O)(=O)CC(=O)N2CCN(c3nc4c(F)cccc4s3)CC2)cc1	-6% (active)
Cc1ccc(NC(=O)c2ccc(CN3CC(=O)N4CCCCC4C3=O)cc2)cc1 (centres undefined)	-6% (active)
CCCSc1nnc2n(-c3cccc(C)c3)c(=O)c3c4c(sc3n12)CCCC4	2% (active)
CCN(CC)c1ccc(NC(=O)c2cnc3c(-c4ccccc4)c(C)nn3c2C)c(C)c1	85%
COC(=O)C1=C(C)Nc2nc3ccccc3n2C1c1ccccc1 (centres undefined)	91%
CCCN1C(=O)c2[nH]nc(-c3ccccc3O)c2C1c1ccc(OCc2ccccc2)c(OC)c1 (centres undefined)	64%
Cc1ccc(-n2ncc(C(=O)NCc3ccc4c(c3)OCO4)c2C2CCN(C(=O)OC(C)(C)C)CC2)cc1C	82%

Structure (SMILES)	survival
O=S(=O)(NCCc1cn2ccsc2n1)c1ccc(Cl)cc1	129%
N=c1n(CCN2CCCCC2)c2ccccc2n1CC(O)COc1ccccc1 (centres undefined)	144%
CCOc1ccc(NC(=O)c2c(Nc3ccccc3C)sc(C(=O)c3ccccc3)c2N)cc1	83%
O=C(Nc1ccc2c(c1)N(C1CCCC1)C(=O)c1ccccc1S2)c1ccccc1	75%
COc1cccc(-c2nc(CSCC(=O)NCCc3ccc(Cl)cc3)c(C)o2)c1	-1% (active)
O=C(CSc1nc2c([nH]c3ccccc32)c(=O)n1-c1ccccc1)N1CCc2ccccc21	73%
Cc1ccc(CSc2cn(CC(=O)N3CCCCC3)c3ccccc23)cc1	90%
COc1nnc(-c2ccc(N3CCCCC3)c(NC(=O)c3ccccc3)c2)c2ccccc12	-6% (active)
CCOc1cc(C(=O)OCc2cc(=O)n3c(C)csc3n2)cc(OCC)c1OCC	-3% (active)
CC1(c2ccc(Cl)cc2)CC(C)(C)N(C(=O)c2ccccc2)c2ccccc21 (centres undefined)	-11% (active)
COc1ccc(-n2nc3c(N4CCC(C(=O)NC5CCCCC5)CC4)nnc(C)c3c2C)cc1	73%
CSc1ccc(CNC(=O)Cn2nc(N3CCN(c4ccccc4)CC3)ccc2=O)cc1	64%
Cc1ccc(Cn2c(CNC(=O)Cc3cccc([N+](=O)[O-])c3)nc3cccnc32)cc1	67%
COc1cc(NS(=O)(=O)c2cc3c(cc2C)n(C)c(=O)c(=O)n3C)cc(OC)c1	54%
Cc1ccc(-c2nc3sc(CCNS(=O)(=O)c4cc(F)ccc4F)c(C)n3n2)cc1	-4% (active)
Cc1ccccc1-c1nc(CN2CCCC(C(=O)NCc3ccc(Cl)cc3)C2)c(C)o1 (centres undefined)	68%
Cc1ccc(NC(=O)CN2CCCN(Cc3ccccc3Cl)S2(=O)=O)c(C)c1	-1% (active)
Cc1cc(=O)[nH]c2nnc(SCc3c(F)cccc3Cl)n12	140%
COc1ccc(C(=O)Nc2nc3c(s2)Cc2cc(OC)ccc2-3)cc1	72%
O=C(Cc1cccs1)NC1CC(=O)N(c2ccccc2)C1 (centres undefined)	78%
O=C(NCC12CC3CC(CC(C3)C1)C2)c1cc2nc(-c3ccccc3)cc(C(F)(F)F)n2n1	-12% (active)
COc1ccc(CNC(=O)Cc2c(C)c3cc4c(C)coc4cc3oc2=O)cc1	88%
CC1CCc2c(sc3nnn(Cc4ccccc4)c(=O)c23)C1 (centres undefined)	0% (active)
CCOc1ccccc1NC(=O)CCn1nc(C)c(S(=O)(=O)N2CCCCC2)c1C	76%

Structure (SMILES)	survival
CCOC(=O)Cc1ccc(NC(=O)N(C(C)C)C2CCN(C(C)=O)CC2)cc1	85%
Cn1c(=O)c(=O)n(C)c2cc(N3CCCC3)c(NC(=O)c3ccccc3Cl)cc21	86%
Cn1cc(S(=O)(=O)N2CCCC2)cc1C(=O)Nc1ccc(C(F)(F)F)cc1	109%
CCCCOc1cccc(C2c3c(-c4cc(C)ccc4O)n[nH]c3C(=O)N2CCOC)c1 (centres undefined)	25%
CCOC(=O)Cn1c(=O)n(CC2CCCO2)c2nc(-c3ccc(CC)cc3)nc(C(N)=O)c21 (centres undefined)	81%
COc1ccccc1CNC(=O)Cn1ncc2c3ccccc3n(Cc3ccccc3C)c2c1=O	85%
CCOc1cc(CNc2ccc(O)cc2)cc(Br)c1OCc1ccccc1	-5% (active)
CCOC(=O)c1c(C)oc2nc(C)nc(Nc3ccc(CC)cc3)c12	115%
Cc1nn(-c2ccccc2)c2sc(C(=O)Nc3ccc(Cl)cc3Cl)cc12	72%
CCC(Oc1ccc(F)cc1)C(=O)Nc1cc(-c2ccc(C)cc2)no1 (centres undefined)	64%
CCOC(=O)c1ccc(NC(=O)CSc2nnc(CNC(=O)c3ccc(OC)cc3)n2CC)cc1	134%
O=C(O)c1cnc2ccccn2c1=O	109%
Cc1ccc(-n2ncc3c(NCCC4=CCCCC4)ncnc32)cc1C	131%
COC(=O)c1cc2oc(C)cc2n1Cc1ccccc1Cl	-2% (active)
CCc1ccc(CNC(=O)CN2C(=O)CSc3c2c(C)nn3-c2ccccc2)cc1	125%
CCOC(=O)CSc1nc(-c2ccc(C)cc2C)cc(-c2ccccc2)c1C#N	63%
Cc1ccc(C)c(Cn2c(C(C)NC(=O)c3ccccc3)nc3ccccc32)c1 (centres undefined)	88%
Cc1ccc(Sc2c(C)nn(C(=O)COc3ccccc3)c2C)cc1	9% (active)
COCCn1c(Cc2ccccc2)nnc1SCC(=O)N(C)C	100%
CCOC(=O)c1cnc2ccc(OC(F)(F)F)cc2c1Nc1ccccc1C(=O)O	52%
COc1ccc(NC(=O)c2ccc3c(c2)c(C)c(C)n3Cc2ccc(F)cc2)c(OC)c1	59%
COc1cccc(NS(=O)(=O)c2ccc3[nH]cc(C(=O)NC4CCCCC4)c(=O)c3c2)c1	50%
Cc1cc(C)c(Cn2c3ccccc3c3cnn(CC(=O)N4CCCCC4)c(=O)c32)c(C)c1	125%
CCc1ccc(NC(=O)CC2C(=O)N(c3cccc(OC)c3)C(=O)N2C2CCCC2)cc1 (centres undefined)	120%

Structure (SMILES)	survival
Cc1ccc(C2=NN(CC(=O)NCCC(C)C)C(=O)CC2)cc1	10% (active)
Cc1ccc(Nc2c(-c3ccc(C)cc3)nc3c(C)cccn23)cc1	-1% (active)
COc1ccc(-n2c(SCC(=O)N3CCC(C)CC3)nc3c([nH]c4ccccc43)c2=O)cc1	79%
CCC(=O)NCC1(c2ccccc2)CCCC1	102%
CC(C)Cc1nn2c(=O)cc(COC(=O)c3ccc(NC(=O)c4cccs4)cc3)nc2s1	127%
COc1ccc(Cl)cc1NC(=O)C1CCN(c2ncnc3c2nc2n3CCCCC2)CC1	82%
COCCCNC(=O)CSc1nc2c(sc3ccccc32)c(=O)n1CCc1ccccc1	64%
O=C(c1ccccc1)N(Cc1ccco1)Cc1cccs1	82%
Cc1ccc2sc(N3CCN(C(=O)CCS(=O)(=O)c4ccc(Cl)cc4)CC3)nc2c1C	75%
CCc1cccc(NC(=O)Cn2c(=O)ccc3cc(S(=O)(=O)N4CCC(C)CC4)ccc32)c1	129%
COc1ccc(CNC(=O)c2ccc3c(c2)N(Cc2ccc(C)cc2)CCS3)cc1	93%
CCCCN1C(=O)CN(C2CCCCCC2)C(=O)C1c1ccc(OCC)c(OC)c1 (centres undefined)	78%
COc1cc(Cl)c(C)cc1Nc1nc2ccccc2n2cnnc12	127%
CCCC(=O)NCCc1nc2ccccc2n1Cc1c(F)cccc1Cl	66%
Cc1ccc(-c2cc(C(F)(F)F)n3nc(C(=O)Nc4sc5c(c4C#N)CCC(C)C5)cc3n2)cc1 (centres undefined)	70%
CC(=O)c1ccc(N2CCN(C(=O)CCS(=O)(=O)c3ccc4c(c3)oc(=O)n4C)CC2)cc1	89%
CC1CCN(c2nc3ccccc3nc2C(F)(F)F)CC1	78%
CCCC(=O)Nc1cc(-c2nnc3c4ccccc4c(C)nn23)ccc1C	72%
Cc1ccc2c(c1)-c1nc(-c3ccccc3)cc(-c3ccccc3)c1CO2	79%
C#CCNC(=O)NC1CCCN(S(=O)(=O)c2ccc(C)cc2)C1 (centres undefined)	112%
COc1cccc(C(=O)c2sc(Nc3ccc(C)cc3C)c(S(=O)(=O)c3ccccc3)c2N)c1	94%
CC(C)(C)NC(=O)c1oc2ccccc2c1NC(=O)c1ccc(F)cc1	73%
